PubChem BioAssay AID1159580 (chemical genetic matrix, 2015)
About 2,000 (36%) of roughly 5,500 compounds were called active. Another 18% or so got no clear call; they are omitted. Cut-off read from the data, not from the text of the source: active = normalized growth mostly below about 0.91 (no sharp cut-off); inconclusive = no clear call, values can overlap the other calls; inactive = mostly above about 0.92. This is one part of the list.

Test: chemical genetic growth profiling, strain panel (AID 1159580);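 note: tested at 20 µM; growth read once vehicle control cultures reached saturation at 30 °C; 1 = growth at the plate median or of vehicle wells; lower values mean less growth of the strain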
Details: growth OD

Measured: normalized growth

CC(=O)OC1CN2CCC1CC2 (stereo not given)
inactive: S. cerevisiae deletion strains, locus YAL013W, strain DEP1, hits give low values 0.997 | S. cerevisiae deletion strains, locus YBR021W, strain FUR4, hits give low values 1.01 | S. cerevisiae deletion strains, locus YBR229C, strain ROT2, hits give low values 0.973 | S. cerevisiae deletion strains, locus YCL029C, strain bik1, hits give low values 0.983 | S. cerevisiae deletion strains, locus YDL035C, strain GPR1, hits give low values 1.02 | S. cerevisiae deletion strains, locus YDL074C, strain BRE1, hits give low values 1.03 | S. cerevisiae deletion strains, locus YDL101C, strain DUN1, hits give low values 0.989 | S. cerevisiae deletion strains, locus YDL134C, strain PPH21, hits give low values 0.988 | S. cerevisiae deletion strains, locus YDL185W, strain tfp1, hits give low values 0.965 | S. cerevisiae deletion strains, locus YDL192W, strain arf1, hits give low values 0.985 | S. cerevisiae deletion strains, locus YDR101C, strain arx1, hits give low values 0.987 | S. cerevisiae deletion strains, locus YDR150W, strain NUM1, hits give low values 0.982 | S. cerevisiae deletion strains, locus YDR162C, strain NBP2, hits give low values 0.991 | S. cerevisiae deletion strains, locus YDR318W, strain mcm21, hits give low values 1 | S. cerevisiae deletion strains, locus YDR388W, hits give low values 0.991 | S. cerevisiae deletion strains, locus YDR502C, strain sam2, hits give low values 0.993 | S. cerevisiae deletion strains, locus YEL061C, strain CIN8, hits give low values 0.995 | S. cerevisiae deletion strains, locus YER110C, hits give low values 0.959 | S. cerevisiae deletion strains, locus YER155C, strain BEM2, hits give low values 1 | S. cerevisiae deletion strains, locus YER167W, strain BCK2, hits give low values 1 | S. cerevisiae deletion strains, locus YGL078C, strain dbp3, hits give low values 0.993 | S. cerevisiae deletion strains, locus YGL086W, strain mad1, hits give low values 0.994 | S. cerevisiae deletion strains, locus YGL248W, strain PDE1, hits give low values 1.01 | S. cerevisiae deletion strains, locus YGR078C, strain PAC10, hits give low values 1.01 | S. cerevisiae deletion strains, locus YGR135W, strain pre9, hits give low values 0.995 | S. cerevisiae deletion strains, locus YGR229C, strain SMI1, hits give low values 1.01 | S. cerevisiae deletion strains, locus YGR252W, strain gcn5, hits give low values 1.07 | S. cerevisiae deletion strains, locus YHR030C, strain SLT2, hits give low values 1 | S. cerevisiae deletion strains, locus YHR079C, strain IRE1 (second series), hits give low values 0.982 | S. cerevisiae deletion strains, locus YHR094C, strain hxt1, hits give low values 0.985 | S. cerevisiae deletion strains, locus YHR129C, strain ARP1, hits give low values 1 | S. cerevisiae deletion strains, locus YHR200W, strain rpn10, hits give low values 0.985 | S. cerevisiae deletion strains, locus YIL066C, strain RNR3, hits give low values 0.993 | S. cerevisiae deletion strains, locus YIL073C, strain SPO22, hits give low values 0.97 | S. cerevisiae deletion strains, locus YIL125W, strain kgd1, hits give low values 0.982 | S. cerevisiae deletion strains, locus YIR030C, strain dcg1, hits give low values 0.971 | S. cerevisiae deletion strains, locus YJL095W, strain BCK1, hits give low values 1.04 | S. cerevisiae deletion strains, locus YJL134W, strain LCB3, hits give low values 0.987 | S. cerevisiae deletion strains, locus YJL168C, strain set2, hits give low values 0.994 | S. cerevisiae deletion strains, locus YJL187C, strain SWE1 (second series), hits give low values 1.01 | S. cerevisiae deletion strains, locus YJR043C, strain POL32, hits give low values 1.01 | S. cerevisiae deletion strains, locus YJR075W, strain HOC1, hits give low values 1.02 | S. cerevisiae deletion strains, locus YKL009W, strain mrt4, hits give low values 0.963 | S. cerevisiae deletion strains, locus YKL068W, hits give low values 0.982 | S. cerevisiae deletion strains, locus YKL085W, strain MDH1 (second series), hits give low values 0.992 | S. cerevisiae deletion strains, locus YKL085W, strain MDH1, hits give low values 0.992 | S. cerevisiae deletion strains, locus YKL190W, strain CNB1, hits give low values 0.997 | S. cerevisiae deletion strains, locus YKR001C, strain vps1, hits give low values 0.981 | S. cerevisiae deletion strains, locus YLR039C, strain RIC1, hits give low values 1 | S. cerevisiae deletion strains, locus YLR058C, strain SHM2, hits give low values 0.986 | S. cerevisiae deletion strains, locus YLR102C, strain apc9, hits give low values 0.982 | S. cerevisiae deletion strains, locus YLR262C, strain YPT6, hits give low values 0.997 | S. cerevisiae deletion strains, locus YLR268W, strain sec22, hits give low values 1.09 | S. cerevisiae deletion strains, locus YLR330W, strain CHS5, hits give low values 0.991 | S. cerevisiae deletion strains, locus YLR342W, strain FKS1 (second series), hits give low values 1.02 | S. cerevisiae deletion strains, locus YLR371W, strain rom2, hits give low values 0.929 | S. cerevisiae deletion strains, locus YLR418C, strain cdc73, hits give low values 1.05 | S. cerevisiae deletion strains, locus YML016C, strain PPZ1, hits give low values 0.981 | S. cerevisiae deletion strains, locus YML032C, strain rad52, hits give low values 1.01 | S. cerevisiae deletion strains, locus YML124C, strain tub3, hits give low values 0.976 | S. cerevisiae deletion strains, locus YMR078C, strain ctf18, hits give low values 0.972 | S. cerevisiae deletion strains, locus YMR223W, strain ubp8, hits give low values 0.995 | S. cerevisiae deletion strains, locus YMR263W, strain SAP30, hits give low values 1.01 | S. cerevisiae deletion strains, locus YMR307W, strain GAS1, hits give low values 1.1 | S. cerevisiae deletion strains, locus YNL067W, strain RPL9B, hits give low values 1.04 | S. cerevisiae deletion strains, locus YNL128W, strain TEP1, hits give low values 0.997 | S. cerevisiae deletion strains, locus YNL153C, strain GIM3, hits give low values 1.01 | S. cerevisiae deletion strains, locus YNL233W, strain BNI4, hits give low values 1.04 | S. cerevisiae deletion strains, locus YNL250W, strain rad50, hits give low values 0.98 | S. cerevisiae deletion strains, locus YNL271C, strain bni1, hits give low values 0.987 | S. cerevisiae deletion strains, locus YNL298W, strain CLA4, hits give low values 0.962 | S. cerevisiae deletion strains, locus YNL307C, strain MCK1, hits give low values 0.988 | S. cerevisiae deletion strains, locus YNL322C, strain KRE1, hits give low values 0.995 | S. cerevisiae deletion strains, locus YNR052C, strain pop2, hits give low values 0.989 | S. cerevisiae deletion strains, locus YOL006C, strain TOP1, hits give low values 1.04 | S. cerevisiae deletion strains, locus YOL012C, strain htz1 1.28 | S. cerevisiae deletion strains, locus YOL147C, strain pex11, hits give low values 0.989 | S. cerevisiae deletion strains, locus YOR061W, strain CKA2, hits give low values 0.975 | S. cerevisiae deletion strains, locus YOR136W, strain idh2, hits give low values 0.988 | S. cerevisiae deletion strains, locus YOR144C, strain elg1, hits give low values 0.968 | S. cerevisiae deletion strains, locus YOR184W, strain ser1, hits give low values 0.98 | S. cerevisiae deletion strains, locus YOR316C, strain cot1, hits give low values 0.978 | S. cerevisiae deletion strains, locus YPL055C, strain LGE1, hits give low values 1.02 | S. cerevisiae deletion strains, locus YPL241C, strain CIN2, hits give low values 0.999 | S. cerevisiae deletion strains, locus YPR119W, strain clb2, hits give low values 0.987 | S. cerevisiae deletion strains, locus YPR141C, strain kar3, hits give low values 0.963 | S. cerevisiae deletion strains, locus YPR163C, strain tif3, hits give low values 0.986 | S. cerevisiae deletion strains, locus YPR167C, strain met16, hits give low values 0.984 | S. cerevisiae deletion strains, strain wtn01, hits give low values 1.01 | S. cerevisiae strains, strain wild type, hits give low values 1.01
